Laboratory results reported in the supplement of paper PMC6555819.

Tests used:
Test in all cases: PBM binding z-score (relative to random genomic background probes); higher = stronger binding; sequences stand for … in GC…GCGATTGACAGCGTAGAATGAAGG
[1] = system: RARb homodimer (NR concentration 270 nM)
How it was run: (§1)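 The probes on custom Agilent 4×180K protein-binding microarrays were double-stranded, with 34-nt variable regions bearing direct-repeat seeds, single-nucleotide variants, half-site ablations and random human genomic background sequences. Incubation lasted 1 h with ligand-free nuclear receptor dimers in PBS pH 7.4, 2% milk, 0.02% Triton X-100, 1 mM DTT, 0.2 mg/mL BSA and 0.4 mg/ml salmon testes DNA. Antibodies against each partner (one per run) detected bound dimers, and fluorescence scans were regression-normalized. Binding z-scores take the random background probes as reference.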

[2] = system: RARg:RXRa (NR concentration 270 nM, RXRa partner concentration 90 nM)
How it was run: as §1

[3] = system: RARg homodimer (NR concentration 270 nM)
How it was run: as §1

[4] = system: RXRa DBDmut IVT, anti-RXR (DBD mutation: RXRa K156A/R161A, NR concentration 90 nM)
How it was run: as §1

[5] = system: RXRa homodimer (NR concentration 180 nM)
How it was run: as §1

[6] = system: THRa:RXRa (NR concentration 90 nM, RXRa partner concentration 90 nM)
How it was run: as §1

[7] = system: THRa homodimer (NR concentration 90 nM)
How it was run: as §1

[8] = system: VDR:RXRa (NR concentration 270 nM, RXRa partner concentration 90 nM)
How it was run: as §1

[9] = system: VDR homodimer (NR concentration 270 nM)
How it was run: as §1

Sequence | PBM binding z-score [1] | PBM binding z-score [2] | PBM binding z-score [3] | PBM binding z-score [4] | PBM binding z-score [5] | PBM binding z-score [6] | PBM binding z-score [7] | PBM binding z-score [8] | PBM binding z-score [9]
TGAATCAGGTTAAAGATCAGGGAACGTGGCGTCG | -7.29e-05 | 0.805 | 0.611 | -0.0911 | 1.71 | 1.04 | -0.365 | 0.238 | -0.0211
TTACCAAGGTGACGGTCGTTGATCCCTCTGTAGA | 1.18 | 0.607 | 0.608 | -0.779 | 0.836 | 2.01 | 0.865 | 0.0426 | -0.245
CAAACTCGGTCAAGGTCAAAGTCGGTTTGTGCCA | 4.47 | 5.26 | 5.55 | 2.48 | 4.82 | 4 | 3.53 | 4.95 | 4.43
CGAACTAGGTCATTGACAGGACAGCGAATAGTAA | 2.86 | 4.65 | 4.4 | 2.19 | 2.44 | 2.9 | 0.784 | 2.05 | 1.31
CTACCAAGGTGAACAGGGTCGTTGATTACTATTC | 1.71 | 1.51 | 1.17 | 1.08 | 1.87 | 2.87 | 1.68 | 5.66 | 1.92
CTACCAAGGTGAACAAGGTTGTTGATTACTATTC | 1.02 | 0.783 | 0.877 | 0.73 | 0.747 | 2.05 | 0.944 | 4.05 | 0.267
CAAACTAGGTCACCGGAAGGTCAAAGCCCGCATG | 5.35 | 8.33 | 7.37 | 1.48 | 6.03 | 4.42 | 2.96 | 5.79 | 3.25
TTACCAATGTGAAGGTCGTTGATCCCTCTGTAGA | 1.25 | 0.262 | 0.216 | 0.586 | 1.05 | 0.82 | 0.201 | 1.17 | 1.04
ACAGACAGGTGAGTGAAGGTAAGTCAGCTGGACG | 0.373 | 0.45 | 0.335 | -0.68 | 0.274 | 1.03 | -0.473 | -0.37 | -0.657
CGAACTAGGTCTTCCAGGACAGTGAATACATTGA | 0.194 | 0.154 | 0.415 | 0.373 | -0.0434 | 1.71 | 0.787 | -0.0143 | 0.0101
CCTTTCGGGTCACTGACAGGTTATAGCATTTGGA | 3.44 | 5.76 | 4.91 | 2.55 | 5.16 | 4.17 | 2.95 | 3.86 | 1.19
CGCCCAAGGTCAAAGGTCAGTGAAGAGATGACGG | 5.66 | 8.68 | 8.27 | 3.9 | 10 | 4.83 | 2.31 | 6.61 | 3.24
AGAATAAGGTTACCAAAGATCAGGGAAACGCTTG | 1.1 | 2.06 | 2 | 0.391 | 2.36 | 2.69 | 0.914 | 0.872 | 0.232
CGAACTAGGTCTAGGACAGTGAATCTCCGCACGC | -0.234 | -0.33 | -0.233 | 0.104 | -0.217 | 0.316 | 0.0986 | -0.692 | -0.409
CCTTACGCGTCAAGGTTATAGCACGGGTGGTACG | 0.818 | 0.576 | 0.348 | 0.122 | 1.06 | 1.5 | 0.517 | 0.442 | 0.299
AGAATGAGGTTACCAACGATCAGGGAAACGCTTG | 0.885 | 1.97 | 1.6 | 1.08 | 2.45 | 2.75 | 0.794 | 1.28 | 0.331
CGTTACGGGTCACTCCAGGTTATAGCATCGGAGT | 3.08 | 4.49 | 4.8 | 1.5 | 4.86 | 4.97 | 0.567 | 4.5 | 1.17
AGAACGAGGGTACGCTGAGTTGATAGCAGAGTAG | -0.336 | 0.424 | 0.303 | 0.994 | 0.16 | 0.2 | -0.484 | 1.15 | 2.14
GCTAGCAGGCCATTTGGGTCACTCATTGACGGGC | 1.77 | 0.783 | 1.14 | 0.292 | 0.477 | 1.69 | 0.799 | 0.798 | 0.121
TCTTGTAGATCAAGCAGGGTAAGAAAGCCTGAGT | -0.297 | -0.27 | -0.38 | 0.436 | -0.147 | 1.2 | -0.451 | 0.33 | 0.209
CCTACTGGGCCAAGGTCACTGATCAGTCAAAGCA | 3.91 | 4.17 | 4.29 | 0.302 | 3.92 | 3.6 | 2.65 | 2.92 | 2
TTATATAGGTAAATGCTAGGTGAAAGTCCGATCT | 0.66 | 0.442 | 0.423 | 0.585 | 0.781 | 1.62 | 0.619 | 0.639 | 0.705
CTCGACAGGTCGGTTGAGGTGAGTATACGGATAA | 0.715 | 0.769 | 0.825 | -0.127 | 0.289 | 4.41 | 1.11 | 0.149 | 0.012
AGAATGAGGTTACCAAAGATCAGGCAAACGCTTG | 0.854 | 1.97 | 1.63 | 1.16 | 2.65 | 2.84 | 0.538 | 1.36 | -0.192
ATATGAAGGTTAAGGGTCATTCAGGTTGGTTCGC | 4.38 | 5.3 | 3.81 | 2.14 | 7.12 | 3.95 | 1.5 | 6.02 | 4.67
CCGACTGGGGCGTAAGGTTACCATAAGCCAGCCC | 1.23 | 0.788 | 0.295 | -0.36 | 0.979 | 1.92 | 0.973 | 0.154 | -0.426

Sequence | PBM binding z-score [1] | PBM binding z-score [2] | PBM binding z-score [3] | PBM binding z-score [4] | PBM binding z-score [5] | PBM binding z-score [6] | PBM binding z-score [7] | PBM binding z-score [8] | PBM binding z-score [9]
AATACAGGGTCATCGTAAGCCAGAGTACGCACAG | 3.27 | 5.55 | 4.8 | 3.07 | 6.56 | 3.68 | 1.39 | 4.87 | 3.12
CGTGAAAGTTCAACTAAGGTAACGTAAAGCACGC | 4.13 | 5.55 | 6.12 | 4.76 | 4.3 | 5.32 | 1.64 | 4.46 | 3.71
GGAACGAGGGCAAAGTTAATAGCATCTGTCGACG | 1.24 | 1.77 | 1.99 | 2.78 | 1.55 | 1.27 | -0.176 | 1.17 | 1.31
TAGCCTAGGTCATGCGGGCGAGTATAGTGTCGGC | 2.94 | 3.64 | 3.75 | 0.518 | 2.68 | 2.89 | 1.22 | 1.72 | 0.494
GCTGCTAGGTCAGGTTGGCCAGCTAACGGGTACG | 2.23 | 2.48 | 3.46 | -0.0229 | 0.917 | 1.46 | 0.0199 | 0.052 | 0.0457
CCAGACAGGTGAGAATGTAACTCAGCCTCGATTA | -0.0133 | 0.273 | 0.342 | 0.0123 | 0.179 | -0.103 | -0.12 | -0.0872 | -0.0924
AGAATGAGGTTAAGATCACGGAAACAGAATACAT | 0.84 | 2.33 | 1.81 | 0.924 | 2.92 | 2.47 | 0.742 | 1.41 | 0.686
AGAATCAGGTTAAGATCAGGGAAACAGAATACAT | 0.909 | 0.705 | 0.926 | 0.172 | 0.786 | 1.45 | 0.772 | 0.3 | 0.415
GTACCAAGGTGATTAGGTCGTTGATGAGTAGGCG | 1.06 | 0.806 | 0.66 | 0.0245 | 0.805 | 1.49 | 1.03 | 0.223 | 0.631
ATATGTAGGTTTTCGGGTCATTCAGTTTGCGCAT | 2.88 | 2.43 | 1.72 | 1.88 | 3.57 | 3.89 | 4.22 | 5.07 | 4.55
TCTTGTAGATCAACAGGAGGATAAGAAAGATCGA | -0.517 | 0.227 | 0.396 | 0.36 | 0.432 | 0.177 | -0.392 | 0.0724 | -0.362
CAAACTAGGTCAAGGGCAAAGTCGGTTTGTGCCA | 4.17 | 3.94 | 4.68 | 2.01 | 3.06 | 3.27 | 1.43 | 2.54 | 1.79
CGAACTAGGTCATCCAGGAGAGTGAATACATTGA | 2.87 | 3.87 | 4.68 | 2.19 | 2.84 | 2.93 | 0.976 | 2.35 | 0.755
TAGCCTCGGTCATGCGGGCCAGTATAGTGTCGGC | 1.58 | 1.57 | 2.52 | -1.04 | -0.228 | -0.135 | -0.62 | -0.284 | -0.697
TCTTGTAGATCAGTAGGTTAAGAAAGCTGGCCAA | 0.381 | -0.0974 | -0.231 | 0.997 | 0.365 | 0.204 | 0.0296 | 0.673 | 0.104
CCGAGTAGGTTATGCGGCATTCAGGCAACGGTGA | 0.275 | 0.0373 | -0.0255 | -0.0566 | 0.274 | -0.034 | 0.263 | -0.251 | -0.167
CAAACTAGCTCACCGGAAGGTCAAAGTCCGCATG | 3.98 | 3.23 | 2.5 | 0.916 | 3.25 | 2.67 | 1.55 | 2.8 | 2.17
GTTCCAAGGTGAATAGGTCGTTGATGAGTAGGCG | 2.22 | 2.74 | 1.76 | 0.23 | 1.72 | 2.4 | 0.975 | 1.08 | 0.742
GCTCGGAGGACAAGGTCATAGCTTTGTCCGTAGA | 3.41 | 4.23 | 3.99 | 1.8 | 4.34 | 3.56 | 2.14 | 3.33 | 2.26
GATACAGGGTCAGCTAGAGGCCGGAGTATGGAAA | 3.18 | 5.66 | 4.38 | 1.07 | 4.04 | 2.7 | 0.265 | 2.8 | 0.333
ATATGTAGGTTATCGGGTCATTCTGTTTGCGCAT | 2.91 | 3.37 | 2.21 | 1.77 | 3.44 | 3.38 | 2.96 | 3.82 | 3.53
CCTACTGGGCCAAAAAGGTCATTCATGCCGATAA | 4.58 | 5.14 | 5.18 | 0.771 | 6.01 | 3.24 | 0.431 | 4.88 | 3.01
CCTACTGAGCCACGAAAGGTCATTGATTCAGTGA | 4.59 | 4.56 | 4.22 | 1.03 | 5.47 | 3.41 | 1.23 | 3.97 | 2.9
ATCGACAGGTCGTGAGGTGAGTATACAGAAAGGC | 1.39 | 2.07 | 1.67 | 0.0757 | 2.17 | 2.38 | 1.28 | 1.12 | 0.435
ACTAGCAGGCCAAGCGTCACTCAAGATTAGTCCG | -0.0548 | -0.358 | 0.0982 | -0.131 | -0.281 | -0.489 | -0.737 | -0.477 | -1.26
GGAACGAGGGCATACGAGTTGATAGCATGGCGAT | 0.493 | 1.12 | 1.65 | 2.41 | 1.02 | 2.92 | -0.328 | 2.73 | 2.37
